# Screening results (PubChem BioAssay)
# In the library only some 9.9% were active in any assay of this set; here they are far more common.
# SW480 rereplic = DNA re-replication induction in SW480 cells; Potency, µM (top dose mostly 46.1 µM), for inactives: at the highest dose re-replication activation, most hits filed as activators; SW480 DNA re-replication, Hoechst DNA content imaging, 48 h; 1.8% of 340,000 active; further: potency means the concentration at half of the fitted maximal effect; % of control where 0% means no effect; nearly all actives have a fitted effect of over 55% in size
#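 Compounds, transferred as 23 nL by pin tool, were incubated with cells for 48 hr; DNA content per nucleus was then quantified by Hoechst staining and fluorescence plate imaging.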
# IL-1B inflam inh = inhibitors of inflammasome signaling (IL-1 beta secretion) | activity change, % at 57.5 µM | 4.7% of 360,000 active | THP-1 LPS/ATP IL-1B secretion, AlphaLISA, 16 h; hits give low values; in the data active means activity change below about -50%; inconclusive means mostly about -30% to -49%; further: on the % scale 0 is the no-effect control and ±100 the full control effect
#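 Secreted IL-1B measured by AlphaLISA bead assay after 16 h compound exposure of THP-1 cells; compounds (final up to 57.5 uM) added 1 h before LPS (250 ng/mL) and ATP (1.25 mM) stimulation; lower signal means less secretion.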
# MCF10A rereplic = DNA re-replication induction in MCF 10a cells; MCF 10A DNA re-replication, Hoechst nuclear intensity, 48 h; 2.9% of 350,000 active; Potency, µM (doses to about 46.1 µM), for the others: at the top dose activity, positive = re-replication, usual class: activators; further: potency means the concentration at half of the fitted maximal effect; % of control where 0% means no effect; nearly all actives have a fitted effect of over 50% in size
# KB-V1 MDR tox = KB-V1 MDR subline cytotoxicity | KB-V1 MDR cells viability, CellTiter-Glo, 72 h | Potency, µM (doses to about 46.1 µM), most hits filed as cytotoxic | 3.4% of 400,000 active | AID 1347076; further: potency means the concentration at half of the fitted maximal effect; on the % scale 0 is the no-effect control and ±100 the full control effect; nearly all actives have a fitted effect of over 60% in size
#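 Following 72 h at 37 degrees C with compound, KB-V1 cell viability was read by CellTiter-Glo luminescence, medium being phenol-red-free DMEM plus 10% FBS; concentration-response parameters came from normalized, curve-fitted qHTS data.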
# KB-3-1 cytotox = kills parental KB-3-1 adenocarcinoma cells; Potency, µM (top dose mostly 46.1 µM), actives largely listed as cytotoxic; AID 1347075; 1.4% of 400,000 active; KB-3-1 viability, CellTiter-Glo ATP luminescence, 72 h; further: potency means the concentration at half of the fitted maximal effect; on the % scale 0 is the no-effect control and ±100 the full control effect; nearly all actives have a fitted effect of over 60% in size
#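 Using CellTiter-Glo luminescence, growth of non-resistant KB-3-1 adenocarcinoma cells is assessed 72 h after pin-tool compound addition at 37 °C. Normalized responses across the concentration series yield fitted curves.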
# An asterisk follows results filed as active; i = inactive; u = inconclusive; x = not tested or not shown; ! = not confirmed by another sample; [ ] = dose if it differs, or a comment. Unless noted, the call rests on the fitted dose curve; in most records, active means well fitted curve in the direction sought with a large enough effect; inconclusive means small, poorly fitted or top-dose-only effect, or another doubt; inactive means no such curve, though single readings can be large; an effect the other way counts as inactive or inconclusive.
SMILES,SW480 rereplic,IL-1B inflam inh,MCF10A rereplic,KB-V1 MDR tox,KB-3-1 cytotox
Cc1ccc(OCC(O)CN2CCN(Cc3ccc4c(c3)OCO4)CC2)c(C)c1 (centres undefined),u,-60*!,u,i,i
CCOC(=O)Cn1cc(/C=C(\C#N)C(=O)N2CCOCC2)c2ccccc21,-1%,-95*,-1%,i,i
O=C(COc1ccc(Cl)cc1)N(Cc1ccccc1)c1nc(-c2ccccc2)cs1,2%,8,11%,i,i
O=C(Nc1nc(-c2cc(Cl)sc2Cl)cs1)c1ccccc1,-1%,-13,21µM*,i,u
Cc1ccccc1Cn1ccc(NC(=O)c2cnn3c2NC(c2ccccc2)CC3C(F)(F)F)n1 (centres undefined),10%,-66*,27%,i,i
Cc1cc(Br)ccc1NC(=O)CN(C)C(=O)C1CCN(c2ncnc3sc(C)c(C)c23)CC1,u,-56*,u,u,i
CCN1CCN(CNC(=O)c2cnccn2)CC1,9%,6,16%,23µM*,u
NN(Cc1ccccc1)C(=S)Nc1ccc(Cl)c(Cl)c1,4%,-56*,1%,i,i
CCN1CCN(C(=O)C2CCCN(S(=O)(=O)c3cc(Cl)ccc3Cl)C2)CC1 (centres undefined),-1%,-8,3%,u,i
O=C(NC(c1ccccc1)c1ccsc1)C1CCN(CCOc2ccc(Cl)cc2Cl)CC1 (centres undefined),x,-68*,x,i,i
COc1cc(CNCCc2ccccc2)cc(Br)c1OCC(=O)Nc1ccccc1C,u,-67*,u,u,i
COc1cccc(CSc2nc(-c3ccccc3F)nc3c2Cc2c(CO)cnc(C)c2O3)c1,x,x,x,i,i
CCCC(=O)Nc1nc(C)c(-c2csc(Nc3cc(OC)ccc3OC)n2)s1,8%,-1,-1%,i,i
Fc1cccc(Nc2ncnc3[nH]ncc23)c1,-25%,50,4.1µM*,i,i
Cc1cc(NC(=O)NC2(C(F)(F)F)Oc3ccc(Cl)cc3O2)no1 (centres undefined),10%,44,-1%,18µM*,u
Cn1nc(N)c2ncc(-c3ccc(Cl)cc3)nc21,x,0,x,7.3µM*,i
Cc1oc(-c2cc(F)cc(F)c2)nc1CN1CCSCC1,-5%,-23,1%,i,i
COCCCN(CCC#N)C(=O)c1c(-c2c(Cl)cccc2Cl)noc1C,6%,15,1%,i,i
COc1ccc(/C=C/CN2CCCC(CO)(Cc3cccc(Cl)c3)C2)cc1 (centres undefined),u,-78*,u,i,u
CN(C)c1ccc(/C=C/c2nc3ccccc3c(=O)[nH]2)cc1,16%,-7,2%,i,i
CCOc1ccc(N2CC(C(=O)Nc3ccccc3C(=O)N3CCOCC3)CC2=O)cc1 (centres undefined),-71%,9,-3%,i,i
O=C(NC(=S)Nc1ccc(N2CCOCC2)cc1)c1ccco1,u,5,14%,16µM*,i
COc1ccccc1NC(=O)CN1CCN(C2c3ccccc3-c3ccccc32)CC1,u,16,5.8µM*,i,u
O=C(OCc1nnc(-c2ccccc2)o1)c1cc(Cl)ccc1[N+](=O)[O-],33%,25,12%,i,i
CS(=O)(=O)N(CC(=O)Nc1ccc2c(c1)OCO2)c1ccccc1,4%,-11,21µM*,i,i
SMILES,SW480 rereplic,IL-1B inflam inh,MCF10A rereplic,KB-V1 MDR tox,KB-3-1 cytotox
O=C(O)CSCC(=O)NC1CCCc2ccccc21 (centres undefined),7%,13,-1%,i,i
CCCn1c(SCC(=O)NCCc2ccccc2)nnc1C(C)C,1%,5,-12%,i,i
CC(OC(=O)c1cc2sccc2n1C)C(=O)NCC1CCCO1 (centres undefined),-2%,12,6%,i,i
COc1cccc(/C=N/NC(=O)C(=O)N2CCCCCC2)c1O,u,144,9%,i,i
CC/C=C(\NC(C)=O)c1ccccc1,2%,0,3%,i,i
CNc1nc(NCc2ccccc2)c2sccc2n1,x,-18,x,i,i
Cc1ccc(-c2nc(NC(=O)c3nn(C)cc3[N+](=O)[O-])sc2C)cc1C,1.5µM*,-119*,u,15µM*,u
O=C(Cn1c(=O)n(CCc2ccccc2)c(=O)c2cccnc21)Nc1ccc(F)cc1,x,x,x,i,u
CCOc1ccc(C2C(C(=O)OC)=CN(CCOC)C=C2C(=O)OC)cc1,u,11,9%,u,i
COc1ccc(NC(=O)CN2CCN(C3c4ccccc4-c4ccccc43)CC2)c(OC)c1,19%,9,8.2µM*,i,u
COc1ccc(CC(N)c2csc(NC(=O)Nc3ccccc3-c3ccccc3)n2)cc1 (centres undefined),x,-58*,x,u,u
Cc1ccc(-c2nn3c(-c4ccccc4)nnc3o2)cc1,x,-8,x,i,i
O=c1c2ccccc2nnn1CSc1ccccc1,1%,6,0%,i,i
COc1ccc(/C=N/n2cnc3c([nH]c4ccccc43)c2=O)cc1CO,u,6,2%,i,i
O=C(Nc1ccc(F)cc1)/C(=C1/CCCCCN1)[N+](=O)[O-],0%,-25,2%,i,u
Cc1cc(C(=O)C(C)OC(=O)c2ccc(NC(=O)CC#N)cc2)c(C)n1-c1ccccc1 (centres undefined),3.3µM*,-56*,u,i,i
COc1ccc(CNc2nc(N)nc3nc[nH]c23)cc1,x,x,x,i,i
CCOC(=O)c1cnc(SC)nc1Oc1cccc(NC(=O)c2cccc(Cl)c2Cl)c1,-11%,-12,-1%,i,i
C=CCNC(=O)/C(C#N)=C\c1cc(Cl)c(OCC)c(OC)c1,-1%,-91*,11%,i,i
CCSc1cc(C)nc2c(-c3ccc(Cl)cc3)c(C)nn12,18µM*,3,15µM*,i,i
Oc1ccc(/C=N/Nc2cc(N3CCOCC3)nc(N3CCOCC3)n2)cc1O,14%,25,21%,i,i
CC(NC(=O)CCc1ccccc1)c1cc2c(cc1Cl)OCCO2 (centres undefined),18%,-2,u,21µM*,u
CCCCn1c(C)csc1=Nc1cccnc1,-3%,-14,18%,i,i
O=C(Nc1cccc(-c2cn3ccccc3n2)c1)c1cccc(Cl)c1,21%,-104*,u,9.2µM*,i
O=C(NCc1ccc(F)cc1)c1ccc2c(c1)N(Cc1ccc(F)cc1Cl)C(=O)CS2,x,x,x,i,i
Cc1ccc(/C(N)=N/OC(=O)CCc2ccccc2)cc1,8%,13,7.3µM*,i,i
O=C1/C(=C/c2cccnc2)SC(=S)N1C1CCS(=O)(=O)C1 (centres undefined),u,-93*,15µM*,u,u
COc1ccc(C(=O)c2sc3nc(C)cc(-c4cccs4)c3c2N)cc1,21µM*,u,u,i,i
CCOc1ccc(C(=O)Nc2cc(-c3ccccc3)no2)cc1,x,x,x,i,i
